Drawing on PubChem BioAssay (EPA / NIEHS), this text covers outcome and AC50 for 38 molecules.

As a reminder, the AC50 is the midpoint of the concentration-response curve, whichever way the signal moves.

Each structure is given as a SMILES string. Where a structure was tested more than once in an assay, its records may differ in their call. Activity calls are given as the source filed them. The calls were made as follows: active = hit-call score of the fitted dose curve at least 0.9, where 1 is the maximum; inactive = score below 0.9.

Read-out in this experiment: Interleukin-8 (IL8), CXCL8 (gene 3576)
The experiment can be described thus: BSK_3C_IL8: BioMAP Diversity Plus: 3C Assay for Interleukin-8 (IL8) Biomarker Activity (AID 2283020). The settings on record: primary human endothelial cells (HUVEC); actives raise or lower the signal. As to the method: BSK_3C is a cell-based, multiplexed-readout assay that uses umbilical vein endothelium, a human vascular primary cell, with measurements taken at 24 hours after chemical dosing in a 96-well plate.BSK_3C_IL8 is an assay component measured in the BSK_3C assay. It measures IL-8 antibody related to regulation of gene expression using ELISA technology.Data from the assay component BSK_3C_IL8 was analyzed into 1 assay endpoint. This assay endpoint, BSK_3C_IL8, was analyzed with bidirectional fitting relative to DMSO as the negative control and baseline of activity. Using a type of binding reporter, gain or loss-of-signal activity can be used to understand changes in the signaling as they relate to the gene CXCL8. Furthermore, this assay endpoint can be referred to as a primary readout, because this assay has produced multiple assay endpoints where this one serves a signaling function. To generalize the intended target to other relatable targets, this assay endpoint is annotated to the cytokine intended target family, where the subfamily is interleukins.
The levels of cell surface (or secreted, indicated by the prefix "s") biomarker endpoints were measured by ELISA. Overt cytotoxicity to cells in confluent adherent cultures (all systems other than the BT system) was assessed by measuring total protein levels using sulforhodamine B (SRB) staining in parallel cultures at the time of biomarker measurements, indicated as SRB endpoints. For proliferation assays for adherent cell types, individual cell types are cultured at sub-confluence and relative cell numbers quantified by SRB staining at time points optimized for each system (48 h: 3C and CASM3C systems; 72 h: BT and HDF3CGF systems; 96 h: SAg system). SRB was performed by staining cells with 0.1% SRB after fixation with 10% TCA and reading wells at 560 nm.Viability and proliferation of PBMC (T cells) was quantified by Alamar Blue reduction for the SAg and BT systems. For PBMC viability (referred to as PBMC Cytotoxicity within the assay endpoint names), cells were plated (75,000/well in a 96-well plate) and then chemical samples added for 1 h before addition of activators, SEB and TSST-1 (20 ng/mL final concentration each). Cells were incubated for 90 h. Then, Alamar Blue (20 uL/well) (Invitrogen, Cat DAL1100) was added for 6 h, and the plates were read with a fluorescence microplate reader at 546/580 nm (excitation/emission). For PBMC proliferation, cells were plated and activated as above but incubated for only 16 h prior to addition of Alamar Blue. Plates were read after 6 h.
Turning to `CCCCC(CC)CO[N+](=O)[O-]` (stereo not given), the outcome was inactive. Regarding `C(=NC1CCCCC1)=NC1CCCCC1`, the half-maximal activity concentration (AC50) was 20 µM (active). As to `O=C(O)CCC(F)(C(F)(F)F)C(F)(F)F`, the outcome was inactive. Take `CC(=O)C(Cl)C(=O)N(C)C` (stereo not given): the concentration at half-maximal activity (AC50) is 11.7 µM (active). As for `ClC1(Cl)C2(Cl)C3(Cl)C4(Cl)C(Cl)(Cl)C5(Cl)C3(Cl)C1(Cl)C5(Cl)C24Cl` (stereo not given), the result was inactive. Still for that read-out and setting: the value for `CC12CC1(C)C(=O)N(c1cc(Cl)cc(Cl)c1)C2=O` (stereo not given) was “inactive”. For the molecule `CC(=O)[O][Hg][c]1ccccc1`, the AC50 is 6 µM (active). Turning to `Oc1c(I)cc(I)cc1I`, the AC50 is 11.5 µM (active). On the same count and under the same terms, the figure for `C[C@]12CCC(=O)C[C@@H]1CC[C@@H]1[C@@H]2CC[C@]2(C)[C@@H](O)CC[C@@H]12` is 21.5 µM (active).

Turning to `COC(=O)c1sccc1S(=O)(=O)NC(=O)Nc1nc(C)nc(OC)n1`, the outcome was inactive.

Regarding `C[C@@H]1C[C@@H]([C@H](O)CC2CC(=O)NC(=O)C2)C(=O)[C@@H](C)C1`, the AC50 was 6.06 µM (active). As to `BrCCBr`, the result was inactive. The same measure, in the same setting: the entry for `COP(=S)(OC)Oc1ccc(S(=O)(=O)N(C)C)cc1` is “inactive”.

As to `O=C(O)C(Cl)(Cl)Cl`, the outcome was inactive. On to `CCOP(=S)(OCC)SCCS(=O)(=O)CC`, for which the result was inactive.

For the molecule `C=CC(=O)OCCCCCC(C)C`, the result was inactive. Regarding `CCCCCCCCc1ccc(O)cc1`, the half-maximal activity concentration (AC50) was 34.6 µM (active). As for `Cn1sc(Cl)cc1=O`, the outcome was inactive. Same read-out and setting: the entry for `COc1cc(OC)nc(NC(=O)NS(=O)(=O)c2ncccc2C(=O)N(C)C)n1` is “inactive”; for `NC(=O)O` it is “inactive”. On to `O=C(O)C(F)(F)C(F)(F)C(F)(F)C(F)(F)C(F)(F)C(F)(F)C(F)(F)C(F)(F)C(F)(F)C(F)(F)F`, for which the result was inactive and the concentration at half-maximal activity (AC50) is 29 µM (active).

For the molecule `CCC(=O)C(CC(C)N(C)C)(c1ccccc1)c1ccccc1` (stereo not given), the result was inactive.

For `Nc1ccc(-c2ccc(N)c(Cl)c2)cc1Cl`, the outcome was inactive. Turning to `OCc1ccco1`, the outcome was inactive. Consider `ClC(Cl)=C(Cl)C(Cl)=C(Cl)Cl`, for which the half-maximal activity concentration (AC50) is 32.4 µM (active). On to `O=C(O)C(F)(F)C(F)(F)C(F)(F)C(F)(F)C(F)(F)C(F)(F)F`, for which the AC50 was 13.9 µM (active) and the outcome was inactive. Consider `C=C(C)C(=O)[O][Sn]([CH2]CCC)([CH2]CCC)[CH2]CCC`, for which the AC50 is 0.148 µM (active). Turning to `COC[C@H](C)N(C(=O)CCl)c1c(C)csc1C`, the outcome was inactive. The same measure, in the same setting: the value for `NC(=S)Nc1ccccc1` was “inactive”. On the same count and under the same terms, the value for `CCOP(=S)(OCC)Oc1ccc(S(C)=O)cc1` (stereo not given) was “inactive”; that for `CC1(C)Cc2cccc(O)c2O1` was “inactive”.

For `CCN1CCC2(CC1)COc1cc3c(cc12)N(C(=O)c1ccc(-c2ccc(-c4nnc(C)o4)cc2C)cc1)CC3`, the AC50 was 18.4 µM (active).

On to `O=S(=O)(c1ccc(Cl)cc1)c1ccc(Cl)cc1`, for which the result was inactive. Take `O=[N+]([O-])c1ccc2c3c(cccc13)CC2`: the result was inactive. The same measure, in the same setting: the entry for `CC(C)(C)c1cc(O)ccc1O` is “inactive”; for `Oc1cccc2cccnc12` it is “inactive”. In the case of `CCC(C)(C)c1ccc(O)c(C(C)(C)CC)c1`, the half-maximal activity concentration (AC50) was 8.88 µM (active). Regarding `O=c1[nH]c(=O)[nH]c(=O)[nH]1`, the outcome was inactive.
